# Measured values: the supplement of paper PMC9694430
# Tests used:
# Assay in all cases: thermal shift delta Tm vs DMSO control; higher = stronger stabilization (binding)
# Settings in all cases: 12.5 µM; protein concentration 2 µM
# LOC_OS01G57100-cb003 = tested on: LOC_OS01G57100-cb003
# How it was run: (§1)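 Compounds dissolved in DMSO were added to purified rice kinase domain constructs, which had been expressed in E. coli, for differential scanning fluorimetry. Each well held 19.5 μl of 2 μM kinase in 100 mM potassium phosphate pH 7.5, 150 mM NaCl, 10% glycerol and 5 × SYPRO Orange. Fluorescence was followed from 25°C to 95°C at a rate of 0.05°C/s. Shifts in Boltzmann-fitted melting temperature are triplicate means relative to DMSO-only protein.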
# LOC_OS01G60330-cb001 = tested on: LOC_OS01G60330-cb001
# How it was run: as §1
# LOC_OS01G60700-cb002 = tested on: LOC_OS01G60700-cb002
# How it was run: as §1
# LOC_OS01G63280-cb003 = tested on: LOC_OS01G63280-cb003
# How it was run: as §1
# LOC_OS01G67340-cb003 = tested on: LOC_OS01G67340-cb003
# How it was run: as §1
# LOC_OS01G70970-cb002 = tested on: LOC_OS01G70970-cb002
# How it was run: as §1
# LOC_OS02G07810-cb001 = tested on: LOC_OS02G07810-cb001
# How it was run: as §1
# LOC_OS02G08530-cb003 = tested on: LOC_OS02G08530-cb003
# How it was run: as §1
# LOC_OS02G14120-cb001 = tested on: LOC_OS02G14120-cb001
# How it was run: as §1
# LOC_OS02G17970-cb001 = tested on: LOC_OS02G17970-cb001
# How it was run: as §1
Compound,thermal shift delta Tm (LOC_OS01G57100-cb003) [°C],thermal shift delta Tm (LOC_OS01G60330-cb001) [°C],thermal shift delta Tm (LOC_OS01G60700-cb002) [°C],thermal shift delta Tm (LOC_OS01G63280-cb003) [°C],thermal shift delta Tm (LOC_OS01G67340-cb003) [°C],thermal shift delta Tm (LOC_OS01G70970-cb002) [°C],thermal shift delta Tm (LOC_OS02G07810-cb001) [°C],thermal shift delta Tm (LOC_OS02G08530-cb003) [°C],thermal shift delta Tm (LOC_OS02G14120-cb001) [°C],thermal shift delta Tm (LOC_OS02G17970-cb001) [°C]
CN1CCC(CNc2ccc3ncc(-c4cccc(OC(F)(F)F)c4)n3n2)CC1 [SGI-1776 free base],0.83,0.19,0.47,0.98,-0.25,1.79,0.42,2.78,7.23,-0.26
CNC(=O)c1cc(Oc2ccc(NC(=O)Nc3ccc(Cl)c(C(F)(F)F)c3)cc2)ccn1 [Sorafenib],3.62,3.63,0.58,9.12,1.48,1.77,1.92,1.8,2.47,2.3
Cc1ccccc1-n1c(Cn2nc(-c3cccc(O)c3)c3c(N)ncnc32)nc2cccc(C)c2c1=O,1.41,0.24,1.19,0.18,0.86,0.24,1.1,0.86,-1.12,-0.12
CCn1c(-c2nonc2N)nc2cnc(Oc3cccc(NC(=O)c4ccc(OCCN5CCOCC5)cc4)c3)cc21,0.1,1.01,1.61,0.37,1.07,0.14,0.95,1.19,-0.13,1.79
COc1cc2ncnc(Nc3ccc(Cl)cc3F)c2cc1OC,1.2,0.41,1.4,0.51,0.32,0.2,1.32,1.3,4.69,1.1
Fc1ccc2[nH]ccc2c1-c1nc(N2CCOCC2)c2sc(CN3CCN(CC4CC4)CC3)cc2n1,1.16,0.82,1.22,0.86,0.95,0.31,0.15,0.45,0.72,0.68
O=C(Nc1cccnc1)c1cc(-c2ccnc(F)c2)ccc1OCc1ccccc1,0.33,0.69,0.86,-0.26,0.85,0.12,0.46,2.26,0.34,0.6
N[C@@H]1CCCN(c2c(/C=C3\SC(=O)NC3=O)cccc2-c2ccccc2)C1,0.49,-0.07,0.8,-0.31,-0.25,0.19,0.55,0.62,-0.31,-0.03
CNS(=O)(=O)C[C@H]1CC[C@H](N(C)c2[nH]cnc3nccc2-3)CC1 [Oclacitinib],1.69,4.38,1.12,2.6,2.18,1.16,0.11,2.49,4.19,1.21
